# Measurements as given in PubChem BioAssay.
# Activity calls are given as the source filed them. Unless noted, the rule behind the calls is not given here.
# Legend:
# [1] = tested on: XIP peptide (Xip251-270) binding; experiment: XIP fragment 251-270 binding compounds – biochemical, small-molecule microarray, fluorescence 635/667 nm, 0.1 µg/mL protein, primary screen (AID 1182); conditions: fluorescent protein binding, 635 nm, higher = more signal, called active from +8 up or from −8 down
# [2] = tested on: XIP peptide (Xip251-270); experiment: compounds binding XIP fragment 251-270 – biochemical, small-molecule microarray, fluorescence 635/667 nm, 0.5 µg/mL protein, primary screen (AID 1183); conditions: fluorescence 635 nm, higher = more signal
# [3] = blood-stage malaria parasite viability loss – strain 3D7, DAPI fluorescence, 100 nL, primary screen (AID 1184);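 note: parasites grown inside human red blood cells in medium with human serum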; conditions: P. falciparum 3D7 growth, 3 d, higher = more signal
# [4] = molecular target: Homeobox protein Hox-A13 (Mus musculus) (UniProt Q62424); experiment: disruptors of Hoxa13 oligonucleotide interaction – biochemical, fluorescence polarization, labeled oligonucleotide, primary screen (AID 1185); conditions: Hoxa13:DNA binding, 15 min, higher = more signal, called active from +8 up or from −8 down
# [5] = blockers of DNA damage checkpoint Chk1 activation – imaging, HeLa, hydroxyurea, phospho-Chk1 antibody, percent positive cells, primary screen (AID 1186); conditions: hydroxyurea-induced phospho-Chk1 immunofluorescence imaging, higher = more signal
# [6] = blockers of DNA damage checkpoint Chk1 activation – imaging, HeLa, hydroxyurea, phospho-Chk1 nuclear intensity, primary screen (AID 1187); conditions: hydroxyurea-induced phospho-Chk1 immunofluorescence imaging, higher = more signal
# Sequence of Homeobox protein Hox-A13 (Mus musculus) (Q62424 whole entry, looked up): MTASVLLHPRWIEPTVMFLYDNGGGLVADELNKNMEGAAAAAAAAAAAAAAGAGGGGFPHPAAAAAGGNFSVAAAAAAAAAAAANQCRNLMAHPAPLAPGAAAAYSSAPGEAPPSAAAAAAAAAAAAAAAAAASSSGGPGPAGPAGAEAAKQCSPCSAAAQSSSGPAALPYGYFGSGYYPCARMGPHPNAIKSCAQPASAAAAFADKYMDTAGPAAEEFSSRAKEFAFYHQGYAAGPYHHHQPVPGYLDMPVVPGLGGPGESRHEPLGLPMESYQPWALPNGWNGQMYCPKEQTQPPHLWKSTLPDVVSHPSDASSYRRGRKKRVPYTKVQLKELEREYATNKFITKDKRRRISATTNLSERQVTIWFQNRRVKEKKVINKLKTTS
SMILES,composite z-score [1],composite z-score [2],z-score [3],z-score [4],z-score [5],z-score [6]
C=C(COC)/C(=C/C[C@@H](OC(=O)c1ccncc1)c1cccc(OCCO)c1)c1cnc2ccccc2c1,0.482 (inactive),0.763,-2.79,-5.6 (inactive),0.594 (inactive),0.376 (inactive)
CN(C)C(=O)[C@]1(CCC(=O)OC(C)(C)C)N=C(c2ccc(OCCCO)cc2)O[C@@H]1c1ccccc1,0.454 (inactive),0.116,0.201,-5.58 (inactive),-0.0091 (inactive),0.277 (inactive)
CCCC[C@@H]1C[C@H]1[C@@H](NC(=O)c1cccnc1)c1ccc(-c2ccccc2)cc1,-0.414 (inactive),-0.0356,-0.814,-3.43 (inactive),0.577 (inactive),0.452 (inactive)
NC(=O)NCC#Cc1ccc2c(c1)[C@]1(C(=O)N2)[C@H](C(=O)O)[C@H]2C(=O)O[C@H](c3ccccc3)[C@H](c3ccccc3)N2[C@@H]1c1ccccc1OCCO,0.638 (inactive),0.823,0.828,-5.72 (inactive),-0.0005 (inactive),0.287 (inactive)
C=CCC(OC(C)=O)[C@@H]1[C@@H](N(Cc2cc3ccccc3o2)C(=O)Cc2ccc(F)cc2)c2cc(OCCCO)ccc2N1C(=O)c1ccc2ccccc2n1 (stereo not given in full),-0.173 (inactive),-0.442,0.774,-1.55 (inactive),0.702 (inactive),0.636 (inactive)
CO[C@H]1O[C@H](CO)[C@@H](OC(=O)c2ccc(Br)cc2)[C@@H]2OC(=O)[C@@H](Cc3ccc4ccccc4c3)C/C=C/C[C@H](Cc3ccc4ccccc4c3)C(=O)O[C@@H]12,1.08 (inactive),0.266,-0.0936,-5.67 (inactive),-0.555 (inactive),-0.449 (inactive)
O=C1NC(=O)C2C1C=CC(C(O)c1cc(C(F)(F)F)cc(C(F)(F)F)c1)N2Nc1ccc(Cl)cc1Cl (stereo not given),1.75 (inactive),0.154,0.0295,-5.48 (inactive),1.15 (inactive),1.26 (inactive)
CC(C)CNC(=O)[C@@H]1c2ccccc2C(=O)N(Cc2cc(F)cc(C(F)(F)F)c2)[C@H]1c1ccc(CO)cc1,1.02 (inactive),0.891,0.204,-3.02 (inactive),-0.478 (inactive),-0.515 (inactive)
COc1ccc(C(O)C2C=CC3C(=O)N(c4ccccc4)C(=O)C3N2Nc2ccc(C#N)cc2)c2ccccc12 (stereo not given),1.41 (inactive),0.728,-0.683,0.744 (inactive),-0.294 (inactive),-0.468 (inactive)
COc1cc(CO)cc(I)c1O[C@H]1C=C(C(=O)NCCO)C[C@@H](N(Cc2ccc(F)cc2)C(=O)C2CCCO2)[C@@H]1O (stereo not given in full),-0.192 (inactive),-0.318,0.463,-4.27 (inactive),0.36 (inactive),0.824 (inactive)
[N-]=[N+]=NCc1ccccc1C[C@@]1(C(N)=O)N=C(c2ccc(OCCCO)cc2)O[C@@H]1c1ccccc1CN=[N+]=[N-],0.145 (inactive),0.0228,-1.91,-1.91 (inactive),-0.228 (inactive),-0.347 (inactive)
C[N+](C)(C)CCCC[C@@H]1NC(=O)[C@@H]2C[C@H](C(=O)O)[C@H](c3ccc(O)cc3)N2C1=O,2.65 (inactive),0.124,-0.195,-1.93 (inactive),0.115 (inactive),0.274 (inactive)
C=CCNC(=O)[C@H]1[C@@H]2C(=O)O[C@@H](c3ccccc3)[C@@H](c3ccccc3)N2[C@@H](c2ccccc2OCCO)[C@]12C(=O)N(C(=O)OCCOC)c1ccc(C#CC3=CCCCC3)cc12,0.234 (inactive),0.719,-2.12,0.724 (inactive),0.557 (inactive),1.47 (inactive)
COCCOC(=O)N1C(=O)[C@@]2(c3ccccc31)[C@H](c1ccc(OCCO)cc1)N1[C@H](c3ccccc3)[C@H](c3ccccc3)OC(=O)[C@H]1[C@@H]2C(=O)Nc1nc2ccccc2s1,1.72 (inactive),0.745,-0.365,0.0267 (inactive),-0.0021 (inactive),-0.178 (inactive)
CCOC(=O)[C@@H]1[C@@H]2C(=O)N(CC)C(=O)[C@@H]2C[C@@H]1Sc1ccccc1,-0.266 (inactive),0.313,-0.555,-4.73 (inactive),0.899 (inactive),0.647 (inactive)
COCC(=C=CC[C@H](O)c1cccc(OCCO)c1)C[C@H](O)c1ccccn1,0.198 (inactive),0.157,-0.737,-4.27 (inactive),-0.028 (inactive),0.745 (inactive)
O=C1O[C@@H](c2ccccc2)[C@@H](c2ccccc2)N2[C@@H](c3ccccc3OCCO)[C@]3(C(=O)Nc4ccc(C#CCCO)cc43)[C@@H](C(=O)Nc3nc4ccccc4s3)[C@H]12,0.767 (inactive),0.698,-2.14,-2.2 (inactive),-0.0607 (inactive),0.0274 (inactive)
COc1ccc([Si](C)(C)[C@@H]2[C@@H](CCn3cc([C@H](O)c4ccccc4)nn3)O[C@]3(C(=O)N(Cc4ccc(N5CCOC5=O)cc4)c4ccccc43)[C@H]2C)cc1,0.0449 (inactive),0.823,-2.78,-3.54 (inactive),0.875 (inactive),0.221 (inactive)
COc1ccc(C(O)C2C=CC3C(=O)N(c4ccccc4)C(=O)C3N2Nc2ccccc2)cc1OCc1ccccc1 (stereo not given),0.0123 (inactive),0.713,-0.0742,-1.8 (inactive),0.302 (inactive),-0.156 (inactive)
CC(C)OC(=O)CC(=O)CC(O)c1cccc(C#N)c1 (stereo not given),0.768 (inactive),0.778,0.612,-0.542 (inactive),-0.467 (inactive),-0.295 (inactive)
CCN(CC)c1ccc(N2CC=CC34O[C@@H]5/C=C\CCC(C)OC(=O)C5[C@H]3C(=O)N(CCO)[C@@H]4C2=O)cc1 (stereo not given in full),1.27 (inactive),0.461,-1.23,-5.86 (inactive),0.695 (inactive),0.21 (inactive)
CC(C)(C)OC(=O)CC[C@]1(C(=O)O)N=C(c2ccc(OCCCO)cc2)O[C@H]1c1ccccc1,-0.0164 (inactive),0.543,-1.62,-3.48 (inactive),-0.388 (inactive),-0.243 (inactive)
CC(C)C(CO)N1C(=O)[C@]2(C)C3C(=O)OCCC/C=C\[C@H]3OC23C=CCN(c2ccc(Cl)cc2)C(=O)[C@@H]13 (stereo not given in full),0.172 (inactive),0.146,0.775,-6.76 (inactive),-0.199 (inactive),-0.181 (inactive)
CN1C(=O)C2C(C1=O)C1C=C(c3ccc(CO)cc3)C2C(c2cccs2)N1Cc1cccc(OC(F)(F)F)c1 (stereo not given),0.94 (inactive),0.591,-3.19,-8.09 (active),-0.384 (inactive),-0.0226 (inactive)
CC(=O)n1cc(C(O)C2C=CC3C(=O)N(Cc4ccccc4)C(=O)C3N2n2cnnc2)c2ccccc21 (stereo not given),0.097 (inactive),0.008,-0.15,-3.16 (inactive),1.19 (inactive),0.239 (inactive)
NCCCCCCNC(=O)[C@H]1C[C@H]2C(=O)N[C@@H](Cc3ccccc3)C(=O)N2[C@H]1c1ccc(O)cc1,-0.342 (inactive),0.623,0.171,-3.5 (inactive),-0.174 (inactive),0.592 (inactive)
O=C1NC(=O)C2C1C=CC(C(O)c1ccc(Br)cc1)N2Nc1ccccn1 (stereo not given),0.623 (inactive),0.883,0.284,-0.555 (inactive),0.48 (inactive),0.784 (inactive)
CC[C@@H]1[C@H]2C3C(=O)N(CC)C(=O)C3CC(=O)[C@H]2[C@H](c2ccc(C)cc2)N1S(=O)(=O)c1ccc(C)cc1 (stereo not given in full),0.117 (inactive),0.643,-0.915,-4.84 (inactive),0.2 (inactive),-0.264 (inactive)
CCOC(=O)C[C@H]1[C@H](OC(=O)c2ccccc2-c2ccccc2)[C@@H](NC(=O)CC(C)C)c2cc(OCCCO)ccc2N1C(=O)c1ccc2ccccc2n1,2.34 (inactive),0.0366,1.65,-3.94 (inactive),0.222 (inactive),-0.537 (inactive)
COC(=O)C1(Cc2ccccc2)C=C2C(=C(c3ccccc3)C(=O)C2C)CN1 (stereo not given),-0.401 (inactive),0.691,-0.246,-9.2 (active),0.222 (inactive),0.532 (inactive)
